According to PubChem BioAssay (EPA / NIEHS):
Calls of active or inactive are those of the source. The calls were made as follows: active = hit-call score of the fitted dose curve at least 0.9, where 1 is the maximum; inactive = score below 0.9.

What follows are compounds tested on Alkaline Phosphatase, Placental (ALPP) gene, ALPP (gene 250) (assay: LTEA_HepaRG_ALPP: Life Technologies and Expression Analysis (LTEA) Assay for Alkaline Phosphatase, Placental (ALPP) gene using HepaRG (AID 2283468;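 as to AC50: ALPP transcript by TaqMan qRT-PCR normalized to ACTB GAPDH and POLR2A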)). Conditions: mRNA level, 48 h; actives raise or lower the signal.
Protocol: LTEA_HepaRG is a cell based, multiplexed-readout assay that uses HepaRG, a human liver cell line, with measurements taken at 48 hours after chemical dosing on a 96-well plate.LTEA_HepaRG_ALPP is one of 102 assay component(s) measured in the LTEA HepaRG cell culture assay. It is a marker of Cell proliferation, survival, death.Data from the assay component LTEA_HepaRG_ALPP was analyzed into 1 endpoint. This assay endpoint, LTEA_HepaRG_ALPP, was analyzed with bidirectional fitting relative to DMSO as the negative control and baseline of activity. Using a type of inducible reporter, measures of mRNA induction for gain or loss-of-signal activity can be used to understand regulation of transcription factor activity. To generalize the intended target to other relatable targets, this assay endpoint is annotated to the phosphatase intended target family, where the subfamily is Cell proliferation, survival, death.
A total of 1060 chemcials from the ToxCast library were tested in eight-point concentration-response experiments. Cell culture and cytotoxicity assays were conducted at Thermo Fisher Scientific's Custom Services facility (Madison, WI). A single lot of human HepaRG cells (Thermo Fisher Scientific, Frederick, MD) was used for the cell culture experiments. 96-well format collagen type I coated plates of human HepaRG cells were prepared using established methods. Briefly, cryopreserved HepaRG cells were thawed, plated at a density of approximately 100,000 cells/well in HepaRG Thaw, Plate, and General Purpose media (HPRG770, Thermo Fisher Scientific), and incubated for 48 hours. 0.5% DMSO was selected as vehicle control to balance the requisite need of DMSO in HepaRG cultures to maintain differentiation (for example, baseline metabolism, proportions of hepatocytes vs. cholangiocytes), while enabling further hepatic receptor pathway activation (for example, PXR and CAR) in response to chemical exposure. 48 hours after plating, the culture medium was replaced with HepaRG Serum-Free Incudtion Media. Cells were exposed to each test chemical in duplicate and maintained in CO2 incubators for another 48 hours. Chemical plates were thawed to room temperature and 200x concentrations of treatment groups were prepared. 8-point conentration-reponse curves were made with the highest exposure at 100 uM, followed by half-log dilutions, all in 0.5% DMSO. Each test plate contained variouse controls, induction positive controls (1mM phenobarbital), cytotoxicity positive controls ([…] aflatoxin B1), vehicle controls (0.5% DMSO), and total lysis controls (0.5% DMSO). Cell morphology images were taken using an Essen IncuCyte FLR automated microscope, with six 96-well plates imaged in about 24 minutes. Images were captured and exported and JPEG files. Spent culture media was transfered to black-well plates for the LDH assay, and remaining media was sorted at -80 C for later use. Cells were treated with RLT buffer and frozen until shipped for gene expression analysis. Total RNA was isolated from the cell suspension in 75 uL of Buffer RLT (Qiagen, Germantown, MD 20874) by Quintiles/Expression Analysis (Durham, NC) using a custom isolation procedure. Total RNA from each plate well was transferred to a preamplification plate. Fluidigm's 96.96 Dynamic ArrayTM (Fluidigm, Amsterdam, the Netherlands) technology was used for gene expression analyses by quantitative reverse transcription polymerase chain reaction (qRT-PCR, performed by Quintiles/Expression Analysis, Durham, NC)89. Standard TaqManTM Assays (Applied Biosystems/ThermoFisher Scientific, Foster City, CA) were used to assess the expression of 93 genes selected based on their selectivity and sensitivity to important hepatic receptors known to be modulated by environmental chemicals; importance in human hepatocyte functionality; and hepatotoxicity. […]
`Nc1ccccc1N` was tested, and the outcome was “inactive”. With `C[C@]12C=CC(=O)C=C1CC[C@@H]1[C@@H]2C(=O)C[C@@]2(C)[C@H]1CC[C@]2(O)C(=O)CO` the outcome was “inactive”. In the case of `CCCCCCCCCCCC(=O)OC`, the outcome is reported as “inactive”. For `Nc1nc(N)c2nc(CNc3ccc(C(=O)N[C@@H](CCC(=O)O)C(=O)O)cc3)cnc2n1`, the outcome was “inactive”. `CC1=C(/C=C/C(C)=C/C=C/C(C)=C/CO)C(C)(C)CCC1` was tested, and the outcome was “inactive”. For `COCCOCCOC`, the outcome was “inactive”. In the case of `Cc1cc(=O)[nH]c(=S)[nH]1`, the outcome is reported as “inactive”. For `CCCCOC(=O)CCCCCCCCC(=O)OCCCC`, the outcome was “inactive”. For `Cc1ccc(C(C)C)c(O)c1`, the outcome was “inactive”. For `CCCCCCCCCCCCCO`, the outcome was “inactive”. `COC(=O)c1ccc(O)cc1` was tested, and the outcome was “inactive”. `O=C(OCCCCCOC(=O)c1ccccc1)c1ccccc1` was tested, and the AC50 was 1.46 µM (active). In the case of `Cc1nc(-c2ccc3c(c2)CCN(CCC2CCC(NC(=O)/C=C/c4ccc(F)cc4)CC2)CC3)no1` (stereo not given), the outcome is reported as “inactive”. In the case of `O=c1c(O)c(-c2ccc(O)c(O)c2)oc2cc(O)cc(O)c12`, the outcome is reported as “inactive”. For `CC(=O)OCCOCCOCCOC(C)=O`, the outcome was “inactive”. With `Nc1ccc(S(=O)(=O)c2ccc(N)cc2)cc1` the outcome was “inactive”. For `Cc1c(C(=O)O)c(O)cc2c1C(=O)c1c(O)c([C@@H]3O[C@H](CO)[C@@H](O)[C@H](O)[C@H]3O)c(O)c(O)c1C2=O`, the outcome was “inactive”. `Cc1ccccc1Cl` was tested, and the outcome was “inactive”. `CC=Cc1ccc(O)c(OC)c1` was tested, and the outcome was “inactive”. For `CCOc1ccc2c(c1)C(C)=CC(C)(C)N2`, the outcome was “inactive”. With `Cc1ccc(Cl)cc1` the outcome was “inactive”. With `CC(CO)OC(C)CO` (stereo not given) (tested in a mixture with another compound) the outcome was “inactive”. For `CCCCCCCCCCCCCCCCCC(=O)O`, the outcome was “inactive”. With `CCCc1cc(=O)[nH]c(=S)[nH]1` the outcome was “inactive”. With `COc1ccc(S(=O)(=O)N2C(=O)[C@@](c3ccccc3OC)(N3C[C@H](O)C[C@H]3C(=O)N(C)C)c3cc(Cl)ccc32)c(OC)c1` the AC50 was 29.5 µM (active). `CCCCCCCCCCCCCCCC` was tested, and the outcome was “inactive”. In the case of `CCOC(=O)CCC(=O)OCC`, the outcome is reported as “inactive”. In the case of `CCNc1cccc(C)c1`, the outcome is reported as “inactive”. With `CCCCCCOCCO` the outcome was “inactive”. `O=C(N[C@@H](Cc1ccccc1)[C@@H](O)C(=O)N1C[C@@H](O)[C@@H](O)C1)c1cc2cc(Cl)ccc2[nH]1` was tested, and the outcome was “inactive”. `Nc1ccc2c(c1)C(=O)c1ccccc1C2=O` was tested, and the outcome was “inactive”. `Cc1ccc(C)c(C)c1` was tested, and the outcome was “inactive”. In the case of `CC(C)(C)c1cc(O)c(C(C)(C)C)cc1O`, the AC50 is reported as 90.8 µM (active). For `Cc1cccc(C)c1O`, the outcome was “inactive”. With `FC(F)(F)C(F)(F)C(F)(F)C(F)(F)C(F)(F)C(F)(F)CCI` the outcome was “inactive”. `Cc1ccc2ncccc2c1` was tested, and the outcome was “inactive”. `Cc1oc(-c2ccccc2)nc1CCOc1cccc2c1ccn2CCC(=O)O` was tested, and the AC50 was 63 µM (active). In the case of `Oc1ccc2c(c1)OC[C@@H](N1CCC(O)(c3ccc(F)cc3)CC1)[C@H]2O`, the outcome is reported as “inactive”. `CCCCCCCCCCO` was tested, and the outcome was “inactive”. `CC(=O)OC/C=C(\C)CCC=C(C)C` was tested, and the outcome was “inactive”.
